Experimental data: the OligoGym collection

target: LPAR3; assay: pooled miR-30 sensor sort-seq; sequence = guide strand; settings: shRNA
Also: reference of the scale not given here.

Row | Sequence | sensor-assay potency score (higher = more potent)
1 | TTGTAGGAGTAGATGATGGGGT | -0.155
2 | TTCTGTTTTTGATCACTGCCGC | -0.331
3 | TTGACAGTCAAAGTTTTTGAAA | -1.6
4 | TAAATTAGCCAACAGGTAGTAG | -0.542
5 | TAAGACAGTCATCACCGTCTTC | -0.295
6 | TTGACGTACACGTAGATCCGCA | 0.439
7 | TTAAACATCAGGAATACATAGG | -0.219
8 | TTGGCTAATACTATCCTCTATG | -0.824
9 | ATGAGGTTGGACACTGTCCAGA | -1.36
10 | TTCCTGTCCAGTCATCGACAGT | -1.5
11 | TTCCTCTTGACGTACACGTAGA | -0.848
12 | TTGCAGACTGCACCTTGGCTAA | -1.28

target: LRCH2; assay: as above; settings: shRNA

Row | Sequence | sensor-assay potency score (higher = more potent)
13 | TATTACTTGTAAATGATGCAGC | 0.387
14 | TATCCATTCTGCAACATGCTTG | -0.471
15 | TTGCAATGGATTGTTATCCAAA | -1.31
16 | TTCATTGCCACTTGAACTCTTC | 0.503
17 | TTTATTATTACTGACGACCAAA | -1.09
18 | TTGTTCATCTATTTGATCCTTC | 0.648
19 | TTTATTACAAGAGAAATCCAGC | -0.214
20 | TTCTTCTCATTGTAAATCCTGG | -0.64
21 | TACTTGTAAATGATGCAGCTTT | 0.0854
22 | TTAAACATATCTGTGCTGGTGG | 0.402
23 | TTCATCTGCTGAGACACTCTTT | 0.135
24 | TTCATCTATTTGATCCTTCTGA | 0.249

target: LRRC14; assay: as above; settings: shRNA

Row | Sequence | sensor-assay potency score (higher = more potent)
25 | TACCACTGTCTTCTTGTCCATG | -0.472
26 | TTCCACACCATCATCCAAGAGG | -1.09
27 | TACGGCAGCAGTACAGTCCCAC | -0.572
28 | TCACGCAGACAGGTGAAGCGGC | -0.746
29 | TAGCAGTCCACAGGGAAGGGGT | -0.698
30 | ATGCACATAGTGGAGCCGCAGG | -1.72
31 | TGGCACTGCAGCACCTGCCGTG | -0.778
32 | TTGAGGTGGGCAGCATGTGGGC | -1.24
33 | TAGCGGAAGTTGTCCTCGCCAT | -0.494
34 | TTGTCCATGAAGGCCACCTTGA | -1.21
35 | TTGAAGCGCAGGTCCACGCGGC | -0.0617
36 | TTGTCCTCGCCATCCACGGAGG | -1.48
